Assay results as given in PubChem BioAssay (NCI).
The panel holds about 83,000 compounds, 20% with a hit somewhere; the sample as a whole holds those more often.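 48-hour exposure, single concentration, 96-well plates; percent growth endpoint where 0 means no net growth. Active: below 10.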 Values without a mark were called inactive. Activity calls are given as the source filed them.

Legend:
Assay in all cases: NCI-60 one-dose screen, 48 h (100 = growth as untreated, 0 = no growth, -100 = all killed)
Conditions in all cases: 10 µM
NCI-H23 lung = system: NCI-H23 lung
NCI-H226 lung = system: NCI-H226 lung
NCI-H322M lung = system: NCI-H322M lung
HOP-62 NSCLC = system: HOP-62 NSCLC
NCI-H460 lung = system: NCI-H460 lung
NCI-H522 lung = system: NCI-H522 lung
A549/ATCC NSCLC = system: A549/ATCC NSCLC
786-0 renal = system: 786-0 renal
COLO 205 colon = system: COLO 205 colon
DU-145 prostate = system: DU-145 prostate
K-562 leukemia = system: K-562 leukemia
MALME-3M melanoma = system: MALME-3M melanoma
MDA-MB-231 breast = system: MDA-MB-231 breast
RXF 393 renal = system: RXF 393 renal
SF-268 CNS = system: SF-268 CNS
SF-295 CNS = system: SF-295 CNS
SF-539 CNS = system: SF-539 CNS
UACC-257 melanoma = system: UACC-257 melanoma
M14 melanoma = system: M14 melanoma
HCT-15 colon = system: HCT-15 colon

| SMILES | growth (NCI-H23 lung) | growth (NCI-H226 lung) | growth (NCI-H322M lung) | growth (HOP-62 NSCLC) | growth (NCI-H460 lung) | growth (NCI-H522 lung) | growth (A549/ATCC NSCLC) | growth (786-0 renal) | growth (COLO 205 colon) | growth (DU-145 prostate) | growth (K-562 leukemia) | growth (MALME-3M melanoma) | growth (MDA-MB-231 breast) | growth (RXF 393 renal) | growth (SF-268 CNS) | growth (SF-295 CNS) | growth (SF-539 CNS) | growth (UACC-257 melanoma) | growth (M14 melanoma) | growth (HCT-15 colon) |
| --- | --- | --- | --- | --- | --- | --- | --- | --- | --- | --- | --- | --- | --- | --- | --- | --- | --- | --- | --- | --- |
| COc1cc(Cl)cc(-c2nn(-c3cccc(NC(=O)Nc4ccc(Cl)c(Cl)c4)c3)cc2-c2ccncc2)c1 | 5.72% (active) | 7.27% (active) | 32.3% | 15.7% | 3.1% (active) | -19% (active) | 11.4% | 19.6% | -70.3% (active) | 12.1% | 10% | -19.8% (active) | -21% (active) | 4.46% (active) | 25.3% | -2.42% (active) | 20.9% | -11.5% (active) | 18.7% | 13.9% |
| N#Cc1ncc(Br)c(NC2CCCCCC2)n1 | 103% | 97.1% | 105% | 106% | 116% | 110% | 89% | 104% | 113% | 103% | 97.1% | 145% | 98% | 95.2% | 111% | 93.4% | 99.5% | 95% | 114% | 92.3% |
| C#Cc1ccc(-n2c(/C=C/c3ccc4ccccc4n3)nc3ncccc3c2=O)cc1 | -44.9% (active) | -81.9% (active) | -45.1% (active) | -34% (active) | -46.3% (active) | -73.9% (active) | -25.8% (active) | 0.1% (active) | -94.9% (active) | -37.6% (active) | 3.17% (active) | -62.9% (active) | -41.2% (active) | -82.5% (active) | -49.5% (active) | -58.3% (active) | -17.6% (active) | -72.9% (active) | -19% (active) | -18.8% (active) |
| CN(C)CCCn1c(=O)c2ccccc2c2cnc3[nH]ccc3c21 | 13.8% | -0.537% (active) | 9.79% (active) | -1.44% (active) | -6.21% (active) | -38.9% (active) | 1.69% (active) | 15.2% | -31.3% (active) | -0.745% (active) | -10.9% (active) | -25.1% (active) | -11.2% (active) | 5.57% (active) | 21.1% | 12.4% | 30.3% | -20.6% (active) | -6.79% (active) | 10.5% |
| COc1ccc(OC)c(/C=C/c2nnc(Nc3ccc(Cl)cc3)o2)c1 | 87.8% | 56.1% | 58.6% | 35.3% | 15.5% | 92.9% | 40.2% | 27.9% | 74.2% | 78.9% | 80.6% | 41.5% | 70.9% | 56.3% | 76.5% | 46.9% | 90% | 100% | 77.9% | 98.3% |
| O=C(O)CC(Cl)C(Cl)CC(=O)O (stereo not given) | 102% | 119% | 93.1% | 110% | 101% | 86.3% | 94.6% | 101% | 112% | 106% | 103% | 90.7% | 117% | 127% | 105% | 92.7% | 99.3% | 92.2% | 102% | 99.2% |
| COc1cc2nc(Nc3cccc(C(=O)O)c3)nc(N)c2cc1OC | 128% | 91.4% | 126% | -37.3% (active) | 108% | 87.4% | 104% | -9.99% (active) | 111% | 102% | 108% | 111% | 86.8% | 106% | 95.3% | 96.4% | 97% | 97.5% | -45.1% (active) | 102% |
| c1ccc2c(-c3nc(N4CCOCC4)c4c5c(sc4n3)CCCCCC5)cccc2c1 | 107% | 93.8% | 110% | 101% | 104% | 91.2% | 97.7% | 103% | 114% | 119% | 115% | 97% | 96.7% | 95.9% | 102% | 98.1% | 98.9% | 110% | 110% | 100% |
| O=c1[nH]c2ccc(Cl)cc2c2ccccc12 | 86.6% | 85.1% | 42.5% | 72.2% | 42.7% | 109% | 79.5% | 49.5% | 86.5% | 78.2% | 110% | 60.7% | 78.2% | 61.1% | 79.4% | 97.9% | 80.1% | 105% | 94.7% | 93.3% |
| COc1cc(-c2cc(/C=C/C(=O)c3ccc(Cl)c(Cl)c3)[nH]n2)cc(OC)c1OC | 101% | 81.7% | 62.7% | 75.9% | 79.4% | 38% | 88.3% | 69.7% | 78% | 62.4% | 31.9% | 87% | 62.3% | 67.3% | 104% | 141% | 35% | 89.7% | 89.8% | 50.9% |
| O=C(Nc1nc2ccccc2s1)Nc1ccc([N+](=O)[O-])cc1Cl | 36.9% | 103% | 33.3% | 110% | 32.6% | -22.6% (active) | -53.1% (active) | -23.5% (active) | 111% | 87% | 58.8% | 96.4% | 40.1% | -17.7% (active) | 3.97% (active) | 67.8% | -48.5% (active) | -10.6% (active) | 79.7% | 87.2% |
| Cc1ccc(NC(=O)Nc2nc3ccccc3s2)cc1NC(=O)Nc1nc2ccccc2s1 | 89.5% | 90% | 97.6% | 88.3% | 88.5% | -33.8% (active) | 42.5% | 97.1% | 80.6% | 107% | 83.8% | 90.6% | 82.4% | 94.7% | 91.5% | 101% | 74.6% | 10.5% | 90.3% | 72.9% |
| COc1ccc(-c2nn(-c3cccc(NC(=O)c4cccc(C(F)(F)F)c4)c3)cc2-c2ccncc2)cc1Cl | 52% | 52.1% | 47.3% | 41.9% | 8.19% (active) | -20.1% (active) | 19.8% | 17.1% | 17.3% | 50.5% | 14.8% | 12.6% | 9.03% (active) | 19.4% | 37.5% | -10.7% (active) | -39.6% (active) | 25.5% | 7.66% (active) | 26.9% |
| COc1cc(-c2cc(/C=C/C(=O)c3ccc4c(c3)OCO4)[nH]n2)cc(OC)c1OC | 102% | 84.6% | 54.2% | 48.7% | 68.6% | 57.4% | 87.2% | 40.6% | 100% | 48% | 22.3% | 95.7% | 64.5% | 75.4% | 85.3% | 19.5% | 3.66% (active) | 107% | 101% | 63.9% |
| C=C(NC(=O)C(=C)NC(=O)c1csc(C2=NC3c4csc(n4)C4NC(=O)c5csc(n5)C(C(C)(O)C(C)O)NC(=O)C5CSC(=N5)/C(=C/C)NC(=O)C(C(C)O)NC(=O)c5csc(n5)C3(CC2)NC(=O)C(C)NC(=O)C(=C)NC(=O)C(=C)NC(=O)C(C(C)C)NC2C=Cc3c(C(C)O)cc(nc3C2O)C(=O)OC4C)n1)C(N)=O (stereo not given) | 11.1% | -26.3% (active) | 45.9% | 2.24% (active) | 1.43% (active) | -39.1% (active) | 31.7% | -10.4% (active) | -70.2% (active) | -23% (active) | -11.3% (active) | -64.6% (active) | 29.7% | 16.9% | 21.5% | 26.6% | -22.5% (active) | 24.2% | -29.5% (active) | -23.7% (active) |
| CCN(CC)CCSCCN(CC)CC | 102% | 101% | 109% | 108% | 102% | 84.1% | 103% | 102% | 106% | 109% | 100% | 106% | 118% | 104% | 106% | 101% | 97% | 97.6% | 111% | 97.9% |
